CYP2C19 inhib = blockers of cytochrome P450 2C19 activity – biochemical, luminescence, ADME assay, primary screen; AID 778, 2007; inhibition, % at 5 µM; CYP2C19 Supersomes, luciferin-H EGE luminescence, 30 min; P33261; actives 21% (n = 96,000);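 active = CYP2C19 inhibition above a set limit at 5 µM in the primary screen, cut at about 50% in these data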;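 also: plate controls were negative control wells for no effect and 2.5 mM tranylcypromine positive control for full effect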
CYP2C19 act = human CYP2C19 activators, primary screen, biochemical, luminescence; recombinant CYP2C19, luciferin-H EGE luminescence; stronger effect = higher value; 0 = fully inhibited enzyme, 1 = untreated enzyme; 96,000 tested, under 10 active; AID 1025, 2008; activation factor at 5 µM;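 active = activation factor of at least 2 at 5 µM in the primary screen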;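 also: 0 = wells with 2.5 mM tranylcypromine and 1 = vehicle-only wells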
sEH act = soluble epoxide hydrolase activators, primary screen, biochemical, human sEH | Bifunctional epoxide hydrolase 2 (Homo sapiens), P34913 | purified human sEH enzymatic activity, activator screen | activation, % at 2 µM | actives 0.04% (n = 91,000) | AID 717, 2007; in the data active = activation above about 37%
Target sequence (P34913 whole entry, looked up): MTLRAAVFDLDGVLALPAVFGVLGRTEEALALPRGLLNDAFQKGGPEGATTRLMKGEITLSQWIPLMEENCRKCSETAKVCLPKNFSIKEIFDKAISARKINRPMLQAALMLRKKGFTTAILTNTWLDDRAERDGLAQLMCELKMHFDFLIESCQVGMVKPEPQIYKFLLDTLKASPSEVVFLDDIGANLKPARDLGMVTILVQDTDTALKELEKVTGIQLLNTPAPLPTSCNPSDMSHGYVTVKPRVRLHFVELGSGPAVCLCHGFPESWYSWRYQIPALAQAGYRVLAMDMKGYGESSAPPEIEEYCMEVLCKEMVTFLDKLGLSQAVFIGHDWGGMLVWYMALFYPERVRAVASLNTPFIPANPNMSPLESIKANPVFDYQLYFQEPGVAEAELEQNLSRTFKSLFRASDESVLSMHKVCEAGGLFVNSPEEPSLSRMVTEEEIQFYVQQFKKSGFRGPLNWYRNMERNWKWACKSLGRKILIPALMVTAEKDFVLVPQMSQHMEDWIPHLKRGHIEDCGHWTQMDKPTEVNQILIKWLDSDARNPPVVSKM
CYP2C9 inhib = blockers of cytochrome P450 2C9 activity – biochemical, luminescence, ADME assay, primary screen; CYP2C9 Supersomes, luciferin-H conversion; inhibition, % at 5 µM; actives 20% (n = 96,000); AID 777, 2007;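 active = blocking of liver enzyme CYP2C9 beyond about 50% at 5 µM, limit read from the data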
CYP2C9 act = human CYP2C9 activators, primary screen, biochemical, luminescence; Cytochrome P450 2C9 (Homo sapiens), P11712; AID 1024, 2008; recombinant CYP2C9, luciferin-H conversion; stronger effect = higher value; factor 1 = untreated enzyme, 0 = blocked; actives 1.4% (n = 96,000); activation factor at 5 µM;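 active = activation factor of 2 or more for CYP2C9 at a 5 µM dose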;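 also: 0 = sulfaphenazole-blocked wells and 1 = vehicle-only wells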
sEH inh = soluble epoxide hydrolase inhibitors, primary screen, biochemical, human sEH; Bifunctional epoxide hydrolase 2 (Homo sapiens), P34913; recombinant human sEH enzymatic activity assay; actives 0.34% (n = 91,000); AID 707, 2007; inhibition, % at 2 µM; in the data active = inhibition above about 80%
* hit, by the source's call; nt = no result given. The list is not random: actives were taken first. Their share in the collection is about 27%.

SMILES	CYP2C19 inhib	CYP2C19 act	sEH act	CYP2C9 inhib	CYP2C9 act	sEH inh
CN(CCO)c1c2c(nc3cc(-c4cccc(F)c4)nn13)CCCC2	32.3	0.7	1.5	55.9*	0.4	-1.9
CCC(SC1=N/C(=C/c2ccccc2OC)C(=O)N1c1ccccc1)C(=O)Nc1cc(C)on1 (stereo unspecified)	24.1	0.8	0.8	67.4*	0.3	1.7
COC(=O)c1cc(NC(=O)CC2SC(=Nc3ccccc3)N(CCc3c[nH]c4ccccc34)C2=O)cc(C(=O)OC)c1 (stereo unspecified)	4.9	1	-20.2	80.6*	0.2	20.1
O=C(COC(=O)C1(c2ccccc2F)CCCC1)N1CCOCC1	4.6	1	3.1	-28.6	1.3	0.1
COc1ccccc1N1CCN(C(=O)CCn2c(=O)[nH]c3ccsc3c2=O)CC1	3.2	1	10.3	12.4	0.9	-8.9
CC(/C=N/n1cnnc1)=C\c1ccccc1	94.5*	0.1	3.3	13.4	0.9	-5.2
CC(C(=O)NCC1CCCO1)n1cccc1C(=O)c1ccccc1 (stereo unspecified)	11.1	0.9	1.7	8.3	0.9	-3.1
COc1ccc(Br)cc1S(=O)(=O)N1CCCC1	nt	nt	2.7	nt	nt	2.6
CN(C)c1ccc(CN(C)C2CCCCC2)cc1	92.8*	0.1	-7.8	0.3	1	9.1
CCOC(=O)c1c(NC(=O)CSc2nnc(C)c(=O)[nH]2)sc2c1CCCC2	38.6	0.6	1.1	98.3*	0	-0.4
CCOc1cc(CNn2nnnc2N)cc(Cl)c1OCC(=O)NC(C)(C)C	91.4*	0.1	4.8	29.1	0.7	-3.6
CC1(C)CC2(CCO1)N1CC3(C)CN2CC(C)(C1)C3=O (stereo unspecified)	nt	nt	2.5	nt	nt	2.9
COC(=O)c1c(C(=O)OC)c2ccncn2c1Cl	80.7*	0.2	0.7	80.0*	0.2	0.7
O=C(CSc1nnc(C2COc3ccccc3O2)o1)Nc1nccs1 (stereo unspecified)	8.5	0.9	nt	30.4	0.7	nt
Cc1nc(N2CCN(c3ccccc3)CC2)c2c3c(sc2n1)CCC3	94.9*	0.1	nt	94.2*	0.1	nt
CCOC(=O)c1ccc(NC(=O)CN(C)S(=O)(=O)c2ccc(OC)cc2)cc1	7.2	0.9	-7.3	-63.7	1.6	9.8
CCOC(=O)C1CCN(C(=O)CCNC(=O)Cn2ccc3ccccc3c2=O)CC1	4.9	1	nt	-10.6	1.1	nt
c1ccc2c(c1)nnn2-c1ncnc2sc3c(c12)CCCC3	11.0	0.9	0.6	-107.3	2.1*	-1.0
CCN(CCCNC(=O)c1[nH]c(C)c(C(C)=O)c1C)c1cccc(C)c1	53.2*	0.5	nt	49.5	0.5	nt
COc1ccc(OC)c2c1sc(=NC(=O)C(C)C)n2C	70.6*	0.3	nt	70.7*	0.3	nt
Cn1c(SCC(=O)N/N=C/c2cccs2)nc2ccccc21	43.0	0.6	10.5	-100.7	2*	-7.5
O=C(Cc1ccc(Cl)cc1)Nc1ccccc1CO	55.0*	0.4	-2.2	6.4	0.9	2.8
NC(=O)NCCC1=CCCCC1	-1.2	1	1.0	5.3	0.9	0.2
Cn1cc(S(=O)(=O)NCc2cccs2)c(=O)n(C)c1=O	-18.5	1.2	0.5	-13.1	1.1	-1.3
CC(C)Oc1ccc(/C(O)=C2/C(=O)C(=O)N(CCN(C)C)C2c2ccco2)cc1 (stereo unspecified)	-7.0	1.1	0.0	-22.3	1.2	1.6
SMILES	CYP2C19 inhib	CYP2C19 act	sEH act	CYP2C9 inhib	CYP2C9 act	sEH inh
COc1nc(OCCNC(C)=O)nc(N(C)C)n1	5.7	0.9	-11.4	3.1	1	12.4
COc1ccccc1OCCSc1nnnn1C1CCCCC1	nt	nt	7.3	nt	nt	-6.9
O=C1CSC(c2cn(-c3ccccc3)nc2-c2cc3ccccc3oc2=O)N1Cc1ccccc1 (stereo unspecified)	-11.9	1.1	-1.6	30.3	0.7	1.2
COc1ccccc1-n1c(=S)sc2c(=O)n(Cc3ccco3)c(SC)nc21	64.1*	0.4	nt	75.7*	0.2	nt
CC(C)(C)c1[nH]nc2c1C(c1ccncc1)C(C#N)=C(N)O2 (stereo unspecified)	60.1*	0.4	-5.1	71.9*	0.3	8.6
Nc1nc(CSc2nnnn2-c2ccccc2)nc(N2CCCc3ccccc32)n1	nt	nt	-10.3	nt	nt	12.5
O=C(CSc1ncnc2c1cnn2CCc1ccccc1)Nc1cccc(C(F)(F)F)c1	78.4*	0.2	-19.9	97.6*	0	21.6
CCOC(=O)N1CCN(c2ncnc3c2[nH]c2ccc(F)cc23)CC1	59.6*	0.4	-8.1	48.7	0.5	8.9
CC(C)COc1ccc(CSCCNC(=S)Nc2ccccc2)cc1	35.6	0.6	-5.1	58.3*	0.4	8.0
Cc1ccc(S(=O)(=O)c2nc(-c3ccccc3)oc2NCc2cccnc2)cc1	77.3*	0.2	4.1	72.9*	0.3	-3.6
Cc1cc(S(=O)(=O)N2CCN(c3ccccc3O)CC2)c(C)s1	70.8*	0.3	3.7	30.2	0.7	-0.1
COc1ccc(C(C(=O)Nc2ccc(C(C)C)cc2)N(C)C(=O)CNC(C)=O)cc1 (stereo unspecified)	23.9	0.8	-11.6	32.7	0.7	7.7
Cc1cc(C)n2nc(SCC(=O)Nc3ccc(F)cc3)nc2n1	35.0	0.7	2.3	-0.1	1	-3.3
CCc1cc(C(=O)NNC(=S)NCc2ccccc2)cs1	11.9	0.9	-14.3	3.5	1	15.0
Cc1oc(-c2ccc(Cl)cc2)nc1CN1CCC(C(=O)N2CCN(Cc3ccccc3)CC2)CC1	7.2	0.9	nt	20.5	0.8	nt
CC(=O)Oc1ccc(-c2cccc(C(=O)Oc3ccccc3)c2)cc1	-8.4	1.1	-9.1	-13.0	1.1	8.2
O=C(CCN1C(=O)COc2ccccc21)NCCN1CCc2ccccc2C1	-5.6	1.1	8.0	-3.3	1	-3.8
COc1ccccc1NC(=O)C1=C(C)Nc2nc(CCCO)nn2C1c1cccnc1 (stereo unspecified)	3.3	1	-0.3	-8.4	1.1	1.4

Bioassay records: PubChem BioAssay, several laboratories
